According to PubChem BioAssay (Tox21):
Records with an inconclusive call do not appear. Where a call stands in place of a potency, no number is given. Active and inactive are the calls of the source. Unless noted, calls come from the whole dose curve; as a rule, active = well fitted curve in the direction sought with a large enough effect in the repeat runs; inconclusive = weak or mixed curves; inactive = no such curve, though single readings can be large; an effect the other way counts as inactive or inconclusive.

Tests used:
[1] = qHTS assay for small molecule agonists of the p53 signaling pathway (AID 651631; calls by dose curve; note: nearly all actives have a fitted effect of over 15% in size)
Procedure, shortened: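 HCT-116 p53RE-bla reporter line, 16 h compound treatment at 37 °C, then fluorescence after 2 h with B/G FRET substrate.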

[2] = qHTS assay for small molecules that induce genotoxicity in human embryonic kidney cells expressing luciferase-tagged ATAD5 (AID 651632); note: nearly all actives have a fitted effect of over 15% in size
Procedure, shortened: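 DMSO vehicle served as the control. HEK293T reporter cells, 16 hr at 37C, then 30 min Amplite at room temperature; ATAD5 induction is measured as luciferase activity.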

[3] = qHTS assay for small molecule agonists of the p53 signaling pathway - cell viability (AID 651633; calls by dose curve;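 note: p53RE-bla HCT reporter cells with a stable beta-lactamase p53 reporter; series mostly up to about 83 µM; nearly all actives have a fitted effect of over 30% in size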)
Procedure, shortened: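 p53RE-bla cells, seeded at 4,000 per well and rested 5 h at 37 C/5% CO2, received compounds in DMSO for 16 h at 37 C. CellTiter-Glo was then added, and luminescence was read after 30 min at room temperature to gauge cytotoxicity.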

[4] = qHTS assay for small molecules that induce genotoxicity in human embryonic kidney cells expressing luciferase-tagged ATAD5 - cell viability (AID 651634; calls by dose curve; note: nearly all actives have a fitted effect of over 25% in size)
Procedure, shortened: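 Here HEK293T cells with the ATAD5 luciferase reporter are incubated with test compounds for 15.5 hr, and cytotoxicity is then gauged by measuring protease activity in live cells using fluorescence.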

[5] = qHTS assay for small molecule disruptors of the mitochondrial membrane potential - cell viability (AID 720634; calls by dose curve;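 note: human HepG2 liver cancer cells; series mostly up to about 83 µM; nearly all actives have a fitted effect of over 20% in size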)
Procedure, shortened: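 Viability of HepG2 cells is scored from ATP content by luminescence; cells are exposed to compound for 1 hr at 37 C and 5% CO2, then dosed with m-MPI dye before the CellTiter-Glo reagent.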

[6] = qHTS assay to test for compound auto fluorescence at 590 nm (red) in HepG2 cells (AID 720674)
Procedure, shortened: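 Compound auto-fluorescence is scored relative to Rose Bengal sodium, measured at 540/590 nm in live HepG2 cultures after 1 hr compound contact (37 C, 5% CO2).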

[7] = qHTS assay to test for compound auto fluorescence at 535 nm (green) in HepG2 cells (AID 720675)
[8] = qHTS assay to test for compound auto fluorescence at 460 nm (blue) in HEK293 cells (AID 720678)
Procedure, shortened: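 Blue read-out at excitation 405 nm and emission 460 nm follows overnight compound exposure of HEK293 cells at 37C in 5% CO2. Activity is given as auto fluorescence equivalency to triamterene.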

[9] = qHTS assay to test for compound auto fluorescence at 590 nm (red) in HEK293 cells (AID 720679)
Procedure, shortened: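 Red channel, Ex/Em 540/590nm; signal expressed as equivalency to Rose Bengal sodium. HEK293, 2,000 cells/well, 10% dialyzed FBS; 23 nL compound pinned after 4-5 hr attachment; overnight 37C/5% CO2 before reading.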

[10] = qHTS assay to test for compound auto fluorescence at 535 nm (green) in HEK293 cells (AID 720680)
[11] = qHTS assay to test for compound auto fluorescence at 460 nm (blue) in HEK293 cell free culture (AID 720681)
Procedure, shortened: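 Test compounds were pinned into cell-free culture medium (DMEM with 10% FBS) and fluorescence was read directly at Ex/Em 405/460 nm. Signals were expressed as fluorescence equivalents of triamterene, with DMSO vehicle as control.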

[12] = qHTS assay to test for compound auto fluorescence at 535 nm (green) in HEK293 cell free culture (AID 720682)
Procedure, shortened: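 Steps: dispense DMEM/10% FBS into empty wells; pin in compound or DMSO; measure fluorescence at 485/535 nm. Values are fluorescein equivalents.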

[13] = qHTS assay to test for compound auto fluorescence at 590 nm (red) in HEK293 cell free culture (AID 720683)
Procedure, shortened: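 Tox21 10K library compounds were pinned into cell-free DMEM with 10% FBS and fluorescence was read at excitation 540 nm. Activity is expressed as Rose Bengal sodium equivalency.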

[14] = qHTS assay to test for compound auto fluorescence at 590 nm (red) in HepG2 cell free culture (AID 720684)
Procedure, shortened: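 Ex 540 / Em 590 nm read of compound in cell-free MEM (10% FBS). Rose Bengal sodium reference.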

[15] = qHTS assay to test for compound auto fluorescence at 460 nm (blue) in HepG2 cell free culture (AID 720685)
Procedure, shortened: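 Cell-free plates of MEM plus 10% FBS received 23 nL compound or DMSO vehicle; blue-channel (405/460 nm) intensity scored against triamterene as reference fluorophore.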

[16] = qHTS assay to test for compound auto fluorescence at 535 nm (green) in HepG2 cell free culture (AID 720686)
[17] = qHTS assay to test for compound auto fluorescence at 460 nm (blue) in HepG2 cells (AID 720687)
Procedure, shortened: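 Cells (2,000/well in MEM with 10% FBS) attached overnight at 37 C, then were exposed to compound or DMSO for 1 hr at 37 C, 5% CO2. Fluorescence read at Ex/Em 405/460 nm, expressed as triamterene-equivalent signal.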

[18] = target: Glucocorticoid receptor (Homo sapiens) (UniProt P04150); experiment: qHTS assay to identify small molecule agonists of the glucocorticoid receptor (GR) signaling pathway (AID 720691; active = well fitted activation curve with a large enough effect in the signal ratio in the repeat runs, not every such curve was filed as active; the % refers to the signal ratio)
Procedure, shortened: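 Compounds in DMSO, alongside positive controls, were added to GR-bla HeLa reporter cells and incubated 18 h at 37 C; GRE-driven beta-lactamase was detected by fluorescence after 2 h with FRET substrate at room temperature.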

[19] = qHTS assay for small molecule disruptors of the mitochondrial membrane potential (AID 720635); note: potency is the fitted concentration of half-maximal effect
Procedure, shortened: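 HepG2 cells (2,000/well) attached overnight at 37C, then took compound for 1 hr at 37C, 5% CO2. Mito-MPS dye was added for 30 min; fluorescence was read at 490/535 nm (monomers) and 540/590 nm (aggregates).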

[20] = target: Glucocorticoid receptor (Homo sapiens) (UniProt P04150); experiment: qHTS assay to identify small molecule antagonists of the glucocorticoid receptor (GR) signaling pathway (AID 720692; active = well fitted inhibition curve with a large enough effect in the signal ratio in the repeat runs, not every such curve was filed as active; the % refers to the signal ratio)
Procedure, shortened: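 In a 1536-well cell format, compounds were added 4 h after seeding GR-bla HeLa cells, together with dexamethasone at 5 nM final; reporter activity was measured by FRET-substrate fluorescence following 18 h at 37 C.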

Glucocorticoid receptor (Homo sapiens), sequence (P04150 whole entry, looked up): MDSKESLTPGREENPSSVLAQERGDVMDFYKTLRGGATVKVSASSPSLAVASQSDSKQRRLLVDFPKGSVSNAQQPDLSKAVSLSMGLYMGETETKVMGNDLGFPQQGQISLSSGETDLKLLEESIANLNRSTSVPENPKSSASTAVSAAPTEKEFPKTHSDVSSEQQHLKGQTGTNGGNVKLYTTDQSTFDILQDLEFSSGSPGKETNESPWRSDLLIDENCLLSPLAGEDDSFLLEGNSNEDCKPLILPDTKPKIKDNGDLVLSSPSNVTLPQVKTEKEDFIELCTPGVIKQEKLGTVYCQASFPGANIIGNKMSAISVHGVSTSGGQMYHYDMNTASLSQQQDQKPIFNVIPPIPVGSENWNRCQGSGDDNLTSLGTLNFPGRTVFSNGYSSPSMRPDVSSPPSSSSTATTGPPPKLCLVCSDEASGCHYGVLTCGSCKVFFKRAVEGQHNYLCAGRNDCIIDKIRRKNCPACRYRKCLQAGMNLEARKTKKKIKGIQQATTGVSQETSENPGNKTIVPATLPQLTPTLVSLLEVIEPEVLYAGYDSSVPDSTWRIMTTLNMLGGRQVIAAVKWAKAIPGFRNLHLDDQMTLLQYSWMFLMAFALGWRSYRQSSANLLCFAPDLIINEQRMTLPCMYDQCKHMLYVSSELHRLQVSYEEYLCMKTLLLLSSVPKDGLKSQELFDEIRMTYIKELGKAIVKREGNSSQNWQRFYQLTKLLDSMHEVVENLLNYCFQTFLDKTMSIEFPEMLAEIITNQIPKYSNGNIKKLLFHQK

Structure (SMILES)	outcome [1]	Potency [2]	outcome [3]	Potency [4]	Potency [5]	outcome [6]	outcome [7]	outcome [8]	outcome [9]	outcome [10]	outcome [11]	outcome [12]	outcome [13]	outcome [14]	outcome [15]	outcome [16]	outcome [17]	Potency [18]	Potency [19]	Potency [20]
CCOC(=O)[C@H](CCc1ccccc1)N[C@@H](C)C(=O)N1[C@H](C(=O)O)C[C@@H]2CCC[C@@H]21	inactive	inactive	inactive	inactive	inactive	inactive	inactive	inactive	inactive	inactive	inactive	inactive	inactive	inactive	inactive	inactive	inactive	inactive	–	–
CC(C)(CC(=O)O)C(=O)O	inactive	inactive	inactive	inactive	inactive	inactive	inactive	inactive	inactive	inactive	inactive	inactive	inactive	inactive	inactive	inactive	inactive	–	inactive	–
CN(C(=O)c1c(O)c2ccccc2n(C)c1=O)c1ccccc1	inactive	inactive	inactive	inactive	inactive	inactive	inactive	inactive	inactive	inactive	–	inactive	inactive	inactive	inactive	inactive	inactive	inactive	inactive	inactive
CC(C[N+](C)(C)C)OC(N)=O (stereo unspecified)	inactive	inactive	inactive	inactive	inactive	–	inactive	inactive	inactive	inactive	inactive	inactive	inactive	inactive	–	inactive	inactive	inactive	inactive	inactive
CN1CCCC1	inactive	inactive	inactive	inactive	inactive	inactive	inactive	inactive	inactive	inactive	inactive	inactive	inactive	inactive	inactive	inactive	inactive	–	–	–
C=CCCCCCCCCC=O	inactive	inactive	inactive	inactive	inactive	inactive	inactive	inactive	inactive	inactive	inactive	inactive	inactive	inactive	inactive	inactive	inactive	inactive	–	inactive
NC(=O)c1ccc([N+](=O)[O-])cc1	inactive	inactive	inactive	inactive	inactive	inactive	inactive	inactive	inactive	inactive	inactive	inactive	inactive	inactive	inactive	inactive	inactive	inactive	–	inactive
Cn1cc(S(C)=O)c(=O)c2ccc(F)cc21 (stereo unspecified)	inactive	inactive	inactive	inactive	inactive	–	inactive	inactive	inactive	inactive	inactive	inactive	inactive	inactive	inactive	inactive	inactive	inactive	inactive	inactive
CCOC(=O)c1ccc(C)cc1	inactive	inactive	inactive	inactive	inactive	inactive	inactive	inactive	inactive	inactive	inactive	inactive	inactive	inactive	inactive	inactive	inactive	inactive	inactive	inactive
N[C@H]1CN(c2c(F)cc3c(=O)c(C(=O)O)cn(C4C[C@H]4F)c3c2Cl)CC12CC2 (stereo partly specified)	inactive	inactive	inactive	inactive	inactive	inactive	inactive	inactive	inactive	inactive	inactive	inactive	inactive	inactive	inactive	inactive	inactive	inactive	inactive	inactive
COC(=O)c1c(Cl)c(Cl)c(C(=O)OC)c(Cl)c1Cl	inactive	inactive	inactive	inactive	inactive	inactive	inactive	inactive	inactive	inactive	inactive	inactive	inactive	inactive	inactive	inactive	inactive	inactive	inactive	inactive
CC1(C)CO[C@@H](CC(=O)O)CN1	inactive	inactive	inactive	inactive	inactive	inactive	inactive	inactive	inactive	inactive	inactive	inactive	inactive	inactive	inactive	inactive	inactive	inactive	–	–
O=C(O)CCCc1ccccc1	inactive	inactive	inactive	inactive	inactive	inactive	inactive	inactive	inactive	inactive	inactive	inactive	inactive	inactive	–	inactive	inactive	inactive	inactive	inactive
NS(=O)(=O)c1ccccc1Cl	inactive	inactive	inactive	inactive	inactive	inactive	inactive	inactive	inactive	inactive	inactive	inactive	inactive	inactive	inactive	inactive	inactive	–	inactive	–
O=C1NC(=O)[C@@]2(CCOc3ccc(F)cc32)N1	inactive	inactive	inactive	inactive	inactive	inactive	inactive	inactive	inactive	inactive	inactive	inactive	inactive	inactive	inactive	inactive	inactive	–	inactive	–
FC(F)OC(Cl)C(F)(F)F (stereo unspecified)	inactive	inactive	inactive	inactive	inactive	inactive	inactive	inactive	inactive	inactive	inactive	inactive	inactive	inactive	–	inactive	inactive	inactive	inactive	inactive

Structure (SMILES)	outcome [1]	Potency [2]	outcome [3]	Potency [4]	Potency [5]	outcome [6]	outcome [7]	outcome [8]	outcome [9]	outcome [10]	outcome [11]	outcome [12]	outcome [13]	outcome [14]	outcome [15]	outcome [16]	outcome [17]	Potency [18]	Potency [19]	Potency [20]
CC(C)(O)C#CC(C)(C)O	inactive	inactive	inactive	inactive	inactive	inactive	inactive	inactive	inactive	inactive	inactive	inactive	inactive	inactive	inactive	inactive	inactive	–	inactive	–
Cc1ccc(=O)n(-c2ccccc2)c1	inactive	inactive	inactive	inactive	inactive	inactive	inactive	inactive	inactive	inactive	inactive	inactive	inactive	inactive	inactive	inactive	inactive	–	–	–
CC(=O)Nc1c(I)cc(I)c(C(=O)O)c1I	inactive	inactive	inactive	inactive	inactive	inactive	inactive	inactive	inactive	inactive	inactive	inactive	inactive	inactive	inactive	inactive	inactive	inactive	inactive	inactive
CC1=CC(C)C(C=O)CC1 (stereo unspecified)	inactive	inactive	inactive	inactive	inactive	–	inactive	inactive	inactive	inactive	inactive	inactive	inactive	inactive	inactive	inactive	inactive	inactive	inactive	inactive
O=C(O)c1ccccc1OP(=O)(O)O	inactive	inactive	inactive	inactive	inactive	–	inactive	inactive	inactive	inactive	inactive	inactive	inactive	inactive	inactive	inactive	inactive	inactive	inactive	inactive
CCSC(=O)N(CC(C)C)CC(C)C	inactive	inactive	inactive	inactive	inactive	–	inactive	inactive	inactive	inactive	inactive	inactive	inactive	inactive	inactive	inactive	inactive	inactive	inactive	inactive
Cc1cccc(C)c1NC(=O)C(C)N (stereo unspecified)	inactive	inactive	inactive	inactive	inactive	inactive	inactive	inactive	inactive	inactive	inactive	inactive	inactive	inactive	inactive	inactive	inactive	inactive	inactive	inactive
O=c1cc(CO)occ1O	inactive	inactive	inactive	inactive	inactive	–	inactive	inactive	inactive	inactive	inactive	inactive	inactive	inactive	–	inactive	inactive	inactive	inactive	inactive
N[C@H](C(=O)O)c1ccc(O)cc1	inactive	inactive	inactive	inactive	inactive	inactive	inactive	inactive	inactive	inactive	inactive	inactive	inactive	inactive	inactive	inactive	inactive	inactive	inactive	inactive
CCCCCCCCCCCC	inactive	inactive	inactive	inactive	inactive	inactive	inactive	inactive	inactive	inactive	inactive	inactive	inactive	inactive	inactive	inactive	inactive	inactive	inactive	inactive
COc1cc(C(=O)N2CCCCCCC2)cc(OC)c1OC	inactive	inactive	inactive	inactive	inactive	inactive	inactive	inactive	inactive	inactive	inactive	inactive	inactive	inactive	inactive	inactive	inactive	–	–	–
CC(=O)Nc1ccc(S(N)(=O)=O)cc1	inactive	inactive	inactive	inactive	inactive	inactive	inactive	inactive	inactive	inactive	inactive	inactive	inactive	inactive	inactive	inactive	inactive	inactive	–	inactive
Oc1ccc(C2CNCCc3c2cc(O)c(O)c3Cl)cc1 (stereo unspecified)	inactive	inactive	inactive	inactive	inactive	inactive	inactive	inactive	inactive	inactive	–	inactive	inactive	inactive	inactive	inactive	inactive	inactive	inactive	inactive
OCCOc1ccc(OCCO)cc1	inactive	inactive	inactive	inactive	inactive	inactive	inactive	inactive	inactive	inactive	–	inactive	inactive	inactive	–	inactive	inactive	inactive	1560 nM (active)	inactive
CCCCOCCOCCOCCCC	inactive	inactive	inactive	inactive	inactive	inactive	inactive	inactive	inactive	inactive	–	inactive	inactive	inactive	inactive	inactive	inactive	inactive	inactive	inactive
